Source: PubChem BioAssay (NCATS)
Results filed as inconclusive are left out. Values without a mark were called inactive. Active and inactive are the calls of the source. The call rests on the fitted dose curve; in most records, active means well fitted inhibition curve with a large enough effect; inconclusive means small, poorly fitted or top-dose-only effect; inactive means flat fitted curve, though single readings scatter.

These molecules were tested against Glutathione peroxidase 1 (Homo sapiens) (UniProt P07203) (assay: Primary qHTS Assay for Inhibitors of Recombinant Selenoprotein Glutathione Peroxidase 1 (GPX1) (AID 1845191; further: nearly all actives have a fitted effect of over 65% in size)). Conditions: recombinant GPX1, GR-coupled NADPH fluorescence, 15 min; series mostly up to 48.8 µM; activity, negative = inhibition: at the top concentration.
Sequence of Glutathione peroxidase 1 (Homo sapiens) (P07203 whole entry, looked up): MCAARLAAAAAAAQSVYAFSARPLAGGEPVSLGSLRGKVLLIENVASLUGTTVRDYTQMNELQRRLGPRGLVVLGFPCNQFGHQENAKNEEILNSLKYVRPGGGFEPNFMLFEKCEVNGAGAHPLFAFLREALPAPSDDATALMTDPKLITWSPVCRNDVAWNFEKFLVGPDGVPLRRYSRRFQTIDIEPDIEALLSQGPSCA
Summary of the method: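 10 nM GPX1 + cpd, 30 min RT; start w/ 1 mM GSH, 0.5 mM cumene hydroperoxide, 0.5 mM NADPH, 100 nM GR, 0.01% BSA; buffer 50 mM Tris-HCl pH 7.5, 2 mM EDTA, 150 mM NaCl; Fl 340/450, 0 & 15 min.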
On the % scale 0 is the no-effect control and ±100 the full control effect; potency means the concentration at half of the fitted maximal effect.

Compound | Potency | activity, negative = inhibition | outcome
O=C(NNCS(=O)(=O)O)c1ccncc1 | 5.7 µM (active) | – | –
NC[C@@H]1CC[C@@H](N)[C@@H](O[C@H]2[C@H](O)[C@@H](O[C@H]3O[C@H](CO)[C@@H](O)[C@H](N)[C@H]3O)[C@H](N)C[C@@H]2N)O1 | – | -28.4% [at 27.7 µM] | –
CCCCCCCCCCCCCCCC(=O)OC[C@@H](O)[C@H]1OC[C@H](O)[C@H]1O | – | – | inactive
CCOC(=O)C1=C(COCCN)NC(C)=C(C(=O)OC)C1c1ccccc1Cl (stereo not drawn) | – | -30.3% | –
C[C@@H]1C[C@H]2[C@@H]3C[C@H](F)C4=CC(=O)C=C[C@]4(C)[C@@]3(Cl)[C@@H](O)C[C@]2(C)[C@H]1C(=O)COC(=O)C(C)(C)C | – | -5.85% | –
NCCCC[C@H](N)C(=O)O | – | – | inactive [at 0.4 µM]
CC1(C)[C@@H]2CC[C@@]1(C)[C@H](OC(=O)CSC#N)C2 | – | – | inactive
N#Cc1ccc2c(c1)N(CCCN1CCC(O)CC1)c1ccccc1S2 | – | – | inactive
Nc1ccc(N=Nc2ccccc2)c(N)n1 | – | -23.2% | –
OCCCNc1ccccc1 | – | -3.96% | –
CO/N=C(\C(=O)N[C@@H]1C(=O)N2C(C(=O)O)=C(CSc3nnnn3C)CS[C@H]12)c1csc(N)n1 | 11.4 µM (active) | – | –
CN(C)CCC(O)(c1ccccc1)c1ccccc1Cl (stereo not drawn) | – | – | inactive
C[C@@H]1O[C@@H]1P(=O)(O)O | 11.1 µM (active) | – | –
O=P(O)(O)CP(=O)(O)O | – | -6.74% | –
CC(C)[C@@H](C)/C=C/[C@@H](C)[C@H]1CC[C@H]2/C(=C/C=C3\C[C@@H](O)CC[C@@H]3C)CCC[C@]12C | – | – | inactive
C=CCOc1ccc(CC(=O)O)cc1Cl | – | 2.53% [at 98.3 µM] | –
NC(=O)[C@@H]1C[C@]2(NC(=O)NC2=O)c2cc(F)ccc2O1 | – | -17.2% | –
CCCCC[C@H](O)/C=C/[C@@H]1[C@H]2C/C(=C/CCCC(=O)O)O[C@H]2C[C@H]1O | – | – | inactive
C[S+](C)CCC(N)C(=O)O (stereo not drawn) | – | – | inactive
C[C@H](CCC(=O)O)[C@H]1CC[C@H]2[C@@H]3[C@H](O)C[C@@H]4C[C@H](O)CC[C@]4(C)[C@H]3C[C@H](O)[C@]12C | – | -7.08% | –
CN(C)c1ccc(C(=C2C=CC(=[N+](C)C)C=C2)c2c(O)c(S(=O)(=O)[O-])cc3cc(S(=O)(=O)O)ccc23)cc1 | – | -13.3% | –
CCCc1ccc(C(=O)O)cc1 | – | – | inactive
CCOC(=O)[C@H](CS)NCCN[C@@H](CS)C(=O)OCC | 22.7 µM (active) | – | –
